Measurements from PubChem BioAssay (NCI).
The panel holds about 83,000 compounds, 20% with a hit somewhere; the sample as a whole holds those more often.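 Results are percent growth after 48 hours of single-concentration exposure. 100 means growth as in untreated cells, lower positive values show inhibition; negative values down to -100 show cell death.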 The source made the active and inactive calls. Rule for the calls: active = growth percent below 10; inactive = the rest.

Columns and labels:
Experiment in all cases: NCI-60 one-dose screen, 48 h (100 = growth as untreated, 0 = no growth, -100 = all killed)
Settings in all cases: 10 µM unless noted
SR leukemia = system: SR leukemia
RPMI-8226 leukemia = system: RPMI-8226 leukemia
OVCAR-8 ovarian = system: OVCAR-8 ovarian
OVCAR-5 ovarian = system: OVCAR-5 ovarian
OVCAR-4 ovarian = system: OVCAR-4 ovarian
SK-OV-3 ovarian = system: SK-OV-3 ovarian
IGROV1 ovarian = system: IGROV1 ovarian
OVCAR-3 ovarian = system: OVCAR-3 ovarian
HS 578T breast = system: HS 578T breast
NCI/ADR-RES ovarian = system: NCI/ADR-RES ovarian
T-47D breast = system: T-47D breast
BT-549 breast = system: BT-549 breast
MDA-MB-435 melanoma = system: MDA-MB-435 melanoma
SW-620 colon = system: SW-620 colon
MCF7 breast = system: MCF7 breast
HCT-116 colon = system: HCT-116 colon
KM12 colon = system: KM12 colon
HCC-2998 colon = system: HCC-2998 colon

Measured: growth

Cc1ccc(Cl)cc1Nc1nc(C(F)(F)F)ccc1C(=O)N/N=C/c1cccnc1
active: SR leukemia -5.74% | OVCAR-4 ovarian 8.59% | SK-OV-3 ovarian -15.3% | IGROV1 ovarian 8.35%
inactive: RPMI-8226 leukemia 21% | OVCAR-8 ovarian 25.1% | OVCAR-5 ovarian 37.9% | OVCAR-3 ovarian 33.9% | HS 578T breast 39.9% | NCI/ADR-RES ovarian 13.9% | T-47D breast 32.9% | BT-549 breast 36.7% | MDA-MB-435 melanoma 39.5% | SW-620 colon 22.7% | MCF7 breast 11.7% | HCT-116 colon 25% | KM12 colon 34.7%

Nc1nc(=S)c2ncn(C3OC(COP(=O)(O)O)C(O)C3O)c2[nH]1 (configuration not stated)
active: SK-OV-3 ovarian 5.27% | OVCAR-3 ovarian 7.25% | MCF7 breast 9.34%
inactive: SR leukemia 11.7% | RPMI-8226 leukemia 10.9% | OVCAR-8 ovarian 13.8% | OVCAR-5 ovarian 36.8% | OVCAR-4 ovarian 32.2% | IGROV1 ovarian 44.2% | HS 578T breast 67.5% | NCI/ADR-RES ovarian 20.9% | T-47D breast 30.4% | BT-549 breast 48.8% | MDA-MB-435 melanoma 15.5% | SW-620 colon 32.2% | HCT-116 colon 22.9% | HCC-2998 colon 20.8% | KM12 colon 18.4%

COC(=O)c1cc(-c2ccc(S(C)(=O)=O)cc2)[nH]c1N/N=C/c1c(Cl)cccc1Cl
inactive: OVCAR-8 ovarian 29.7% | OVCAR-5 ovarian 42.6% | OVCAR-4 ovarian 59.6% | SK-OV-3 ovarian 29.2% | T-47D breast 31.2% | BT-549 breast 70.7% | SW-620 colon 15% | HCT-116 colon 11.4% | KM12 colon 20.6%
active: SR leukemia -12.3% | RPMI-8226 leukemia -5.71% | IGROV1 ovarian -43.6% | OVCAR-3 ovarian -33.6% | HS 578T breast -30.1% | NCI/ADR-RES ovarian 3.91% | MDA-MB-435 melanoma -69.7% | MCF7 breast -5.62%

NC(=O)c1c(NC(=O)c2ccccc2)sc2c1CCC(=O)C2
active: SR leukemia 7.6% | RPMI-8226 leukemia -10.3% | OVCAR-4 ovarian -5.57% | OVCAR-3 ovarian 7.93% | NCI/ADR-RES ovarian 7.2% | T-47D breast -9.93% | BT-549 breast 9.17% | MDA-MB-435 melanoma 8.22% | MCF7 breast 4.2% | HCT-116 colon 8.7% | KM12 colon 5.17%
inactive: OVCAR-8 ovarian 17.2% | OVCAR-5 ovarian 20.3% | SK-OV-3 ovarian 50.9% | IGROV1 ovarian 27.1% | HS 578T breast 24.5% | SW-620 colon 15.5%

CC(=O)Nc1nc2ccc(NS(=O)(=O)c3cccc4c(N(C)C)cccc34)cc2[nH]1
active: MDA-MB-435 melanoma -28.6%
inactive: SR leukemia 24.8% | RPMI-8226 leukemia 43.3% | OVCAR-8 ovarian 85.4% | OVCAR-5 ovarian 84.4% | OVCAR-4 ovarian 76.9% | SK-OV-3 ovarian 88.1% | IGROV1 ovarian 51.5% | OVCAR-3 ovarian 41.1% | HS 578T breast 52.3% | NCI/ADR-RES ovarian 97.7% | T-47D breast 74.3% | BT-549 breast 61.3% | SW-620 colon 38.7% | MCF7 breast 22.4% | HCT-116 colon 62.2% | KM12 colon 55.1%

C=C(C)[C@@H]1CC[C@]2(C(=O)NCC#CCN3CCN(C)CC3)CC[C@]3(C)[C@H](CC[C@@H]4[C@@](C)(CCC#N)[C@H](C(=C)C)CC[C@]43C)[C@@H]12
active: SR leukemia -12.1%
inactive: RPMI-8226 leukemia 33.6% | OVCAR-8 ovarian 70.7% | OVCAR-5 ovarian 64.5% | OVCAR-4 ovarian 52.8% | SK-OV-3 ovarian 72.6% | IGROV1 ovarian 43.5% | OVCAR-3 ovarian 54.2% | HS 578T breast 65.5% | NCI/ADR-RES ovarian 55.8% | T-47D breast 34.9% | BT-549 breast 78.6% | MDA-MB-435 melanoma 54.6% | SW-620 colon 45.5% | MCF7 breast 50.5% | HCT-116 colon 26.4% | KM12 colon 45.9%

CC(=O)OC[C@]12CCC(C)(C)C[C@H]1[C@@]1(O)[C@H](O)C[C@@H]3[C@@]4(C)CCCNC(C)(C)[C@@H]4CC[C@@]3(C)[C@]1(C)CC2
inactive: SR leukemia 99.3% | RPMI-8226 leukemia 107% | OVCAR-8 ovarian 111% | OVCAR-5 ovarian 102% | OVCAR-4 ovarian 120% | SK-OV-3 ovarian 111% | IGROV1 ovarian 107% | OVCAR-3 ovarian 119% | HS 578T breast 110% | NCI/ADR-RES ovarian 113% | T-47D breast 104% | BT-549 breast 111% | MDA-MB-435 melanoma 109% | SW-620 colon 109% | MCF7 breast 102% | HCT-116 colon 104% | KM12 colon 113%

O=C1c2cccc3cccc(c23)C(=O)N1N1C(=O)c2cccc3c(N4CCOCC4)ccc(c23)C1=O
inactive: SR leukemia 92.4% | RPMI-8226 leukemia 106% | OVCAR-8 ovarian 96.2% | OVCAR-5 ovarian 97.1% | OVCAR-4 ovarian 108% | SK-OV-3 ovarian 90% | IGROV1 ovarian 95.6% | OVCAR-3 ovarian 106% | HS 578T breast 90.3% | NCI/ADR-RES ovarian 92% | T-47D breast 91.7% | BT-549 breast 87.2% | MDA-MB-435 melanoma 102% | SW-620 colon 100% | MCF7 breast 94.9% | HCT-116 colon 91.3% | KM12 colon 100%

O=C1c2cccc(NCCN=Cc3cc(O)ccc3O)c2C(=O)c2c(NCCN=Cc3cc(O)ccc3O)cccc21
inactive: SR leukemia 40.4% | SK-OV-3 ovarian 73.4% | NCI/ADR-RES ovarian 42.9% | BT-549 breast 41.7%
active: RPMI-8226 leukemia -60.1% | OVCAR-8 ovarian 7.56% | OVCAR-5 ovarian -28.1% | OVCAR-4 ovarian -47% | IGROV1 ovarian -6.03% | OVCAR-3 ovarian -48.8% | HS 578T breast -37.6% | T-47D breast -2.29% | MDA-MB-435 melanoma -5.74% | SW-620 colon -68.7% | MCF7 breast -59.6% | HCT-116 colon -17.3% | KM12 colon -71.3%

CCn1c(=S)[nH]c2c(=O)n(C)c(=O)n(C)c21
inactive: SR leukemia 110% | RPMI-8226 leukemia 101% | OVCAR-8 ovarian 101% | OVCAR-5 ovarian 104% | OVCAR-4 ovarian 114% | SK-OV-3 ovarian 107% | IGROV1 ovarian 102% | OVCAR-3 ovarian 121% | HS 578T breast 160% | NCI/ADR-RES ovarian 103% | T-47D breast 104% | BT-549 breast 92.6% | MDA-MB-435 melanoma 103% | SW-620 colon 112% | MCF7 breast 102% | HCT-116 colon 93.1% | KM12 colon 111%

COc1cc(CNS(=O)(=O)c2ccc(C)cc2)ccc1OCc1cn(-c2ccc(Br)cc2)nn1
inactive: SR leukemia 100% | RPMI-8226 leukemia 87.2% | OVCAR-8 ovarian 102% | OVCAR-5 ovarian 108% | OVCAR-4 ovarian 97.3% | SK-OV-3 ovarian 75.3% | IGROV1 ovarian 103% | OVCAR-3 ovarian 112% | HS 578T breast 95.6% | NCI/ADR-RES ovarian 104% | T-47D breast 101% | BT-549 breast 110% | MDA-MB-435 melanoma 101% | SW-620 colon 99.1% | MCF7 breast 88% | HCT-116 colon 100% | KM12 colon 103%

O=c1oc2ccc([N+](=O)[O-])cc2cc1Br
inactive: SR leukemia 85% | RPMI-8226 leukemia 107% | OVCAR-8 ovarian 100% | OVCAR-5 ovarian 109% | OVCAR-4 ovarian 109% | SK-OV-3 ovarian 106% | IGROV1 ovarian 119% | OVCAR-3 ovarian 111% | HS 578T breast 106% | NCI/ADR-RES ovarian 108% | T-47D breast 101% | BT-549 breast 112% | MDA-MB-435 melanoma 104% | SW-620 colon 98.1% | MCF7 breast 97.7% | HCT-116 colon 105% | KM12 colon 107%

O=C(CSc1nc2ccc([N+](=O)[O-])cc2[nH]1)Nc1ccc(F)cc1
inactive: SR leukemia 33.7% | RPMI-8226 leukemia 24.1% | OVCAR-8 ovarian 67.3% | OVCAR-5 ovarian 91.8% | OVCAR-4 ovarian 34.6% | SK-OV-3 ovarian 63.1% | IGROV1 ovarian 68.4% | OVCAR-3 ovarian 47.8% | HS 578T breast 74% | NCI/ADR-RES ovarian 59% | T-47D breast 16.6% | BT-549 breast 65.2% | MDA-MB-435 melanoma 53.1% | SW-620 colon 86% | MCF7 breast 62.1% | HCT-116 colon 54.7% | HCC-2998 colon 75.7% | KM12 colon 64%

O=C(Nc1nn(-c2ccc(Cl)cc2Cl)nc1-c1ccccc1)c1ccccc1
inactive: SR leukemia 46% | RPMI-8226 leukemia 75.7% | OVCAR-8 ovarian 103% | OVCAR-5 ovarian 92% | OVCAR-4 ovarian 106% | SK-OV-3 ovarian 117% | IGROV1 ovarian 95% | OVCAR-3 ovarian 90.7% | HS 578T breast 105% | NCI/ADR-RES ovarian 106% | T-47D breast 103% | BT-549 breast 119% | MDA-MB-435 melanoma 95.3% | SW-620 colon 105% | MCF7 breast 105% | HCT-116 colon 84.3% | KM12 colon 80.8%

CNc1nc(S(=O)c2ccc(C#N)cc2)nc2ccccc12 (configuration not stated)
inactive: SR leukemia 29.4% | RPMI-8226 leukemia 61% | OVCAR-8 ovarian 87.8% | OVCAR-5 ovarian 81.2% | OVCAR-4 ovarian 68.6% | SK-OV-3 ovarian 98.6% | IGROV1 ovarian 86.3% | OVCAR-3 ovarian 53.4% | HS 578T breast 79.9% | NCI/ADR-RES ovarian 97.8% | T-47D breast 62.4% | BT-549 breast 74.6% | MDA-MB-435 melanoma 88% | SW-620 colon 76% | MCF7 breast 72.1% | HCT-116 colon 51.4% | KM12 colon 99%

Oc1c(Cl)cc(Cl)c2ccc(Cn3cc(-c4cc(F)cc(F)c4)nn3)nc12
inactive: OVCAR-8 ovarian 69.6% | OVCAR-5 ovarian 91% | OVCAR-4 ovarian 56% | SK-OV-3 ovarian 108% | IGROV1 ovarian 85.8% | HS 578T breast 88.5% | NCI/ADR-RES ovarian 108% | T-47D breast 40.4% | BT-549 breast 70.9% | MDA-MB-435 melanoma 60.8% | MCF7 breast 34.4% | HCC-2998 colon 103% | KM12 colon 102%
active: SR leukemia -22.2% | RPMI-8226 leukemia 5.12% | OVCAR-3 ovarian 2.47% | SW-620 colon 4.81% | HCT-116 colon 5.12%

Cc1cc2c(O)c(-c3cc(Cl)ccc3Cl)c3sc(=O)oc3c2cc1C
inactive: SR leukemia 54.3% | RPMI-8226 leukemia 38.3% | OVCAR-8 ovarian 68.1% | OVCAR-5 ovarian 106% | OVCAR-4 ovarian 24.5% | SK-OV-3 ovarian 76.3% | IGROV1 ovarian 76.5% | OVCAR-3 ovarian 29.8% | HS 578T breast 76.4% | NCI/ADR-RES ovarian 85.3% | T-47D breast 32.4% | BT-549 breast 81.7% | MDA-MB-435 melanoma 47.3% | SW-620 colon 57.8% | MCF7 breast 60.9% | HCT-116 colon 36.2% | KM12 colon 59.1%
